In PubChem BioAssay (NCI):
Values joined by “and” are separate entries in the source; they are usually repeats but may differ in a detail not shown here. Equal values may be shown once. Compounds without any hit were thinned out: in the full panel of roughly 79,000, 15% have a hit. A structure can be active in one record and inactive in another. Active and inactive are the calls of the source. No stated cut-off is given here; in the data, active means growth inhibition above about 70%; inactive means the rest.

Assays:
[1] = NCI Yeast Anticancer Drug Screen. Data for the wt2 strain (AID 169);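 further: 0% = growth of vehicle-treated yeast cultures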; conditions: S. cerevisiae wt2 strain growth inhibition, stronger effect = higher value
Summary of the method: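 Against vehicle-treated controls, the growth of yeast exposed to each compound was compared, and the inhibition was recorded.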

[2] = NCI Yeast Anticancer Drug Screen. Data for the mlh1 strain (AID 171);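 further: 0% = growth of vehicle-treated control cultures of the same strain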; conditions: S. cerevisiae mlh1 strain growth inhibition, stronger effect = higher value
Summary of the method: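 Measured: yeast growth. Reference: vehicle-treated controls. Organism: strain with a defined alteration affecting DNA damage repair or cell cycle control, treated with compound.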

[3] = NCI Yeast Anticancer Drug Screen. Data for the sgs1 strain (AID 173);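 further: 0% = growth of vehicle-only control cultures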; conditions: S. cerevisiae sgs1 mutant, stronger effect = higher value
Summary of the method: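 Each compound was added to cultures of the altered yeast strain. Growth was recorded, and inhibition was derived by comparison with vehicle controls.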

[4] = NCI Yeast Anticancer Drug Screen. Data for the mlh1 rad18 strain (AID 175); conditions: S. cerevisiae mlh1 rad18 strain growth inhibition, stronger effect = higher value
Summary of the method: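 Genetically defined yeast (DNA repair-deficient) exposed to compounds; growth inhibition determined relative to vehicle.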

[5] = NCI Yeast Anticancer Drug Screen. Data for the rad18 strain (AID 177); conditions: S. cerevisiae rad18 mutant growth inhibition, stronger effect = higher value
Summary of the method: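 Vehicle-treated cultures served as the baseline for scoring compound-induced growth inhibition in DNA-repair-mutant yeast.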

[6] = NCI Yeast Anticancer Drug Screen. Data for the rad52 strain (AID 147);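 further: 0% = growth of vehicle-treated control cultures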; conditions: S. cerevisiae rad52 mutant growth inhibition, stronger effect = higher value
Summary of the method: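 The repair-mutant yeast strain was incubated with compounds, then growth was read and inhibition derived relative to vehicle.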

[7] = NCI Yeast Anticancer Drug Screen. Data for the wt1 strain (AID 149);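 further: 0% = growth of vehicle-treated wt1 cultures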; conditions: S. cerevisiae wt1 strain (SPY 50644) growth inhibition, stronger effect = higher value
Summary of the method: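 The wt1 strain was treated with compounds, and growth was compared with vehicle-treated cultures to give inhibition.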

[8] = NCI Yeast Anticancer Drug Screen. Data for the rad50EPP+ strain (AID 151);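 further: 0% = growth of vehicle-treated control cultures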; conditions: S. cerevisiae rad50 mutant strain, stronger effect = higher value
Summary of the method: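 Vehicle-normalised growth inhibition; rad50EPP+ yeast strain, altered in DNA damage repair, compound-treated.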

[9] = NCI Yeast Anticancer Drug Screen. Data for the mgt1 strain (AID 153); conditions: S. cerevisiae mgt1 mutant growth inhibition, stronger effect = higher value
Summary of the method: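 Vehicle-normalized growth inhibition is determined in mgt1 yeast, a strain selected for a defined alteration in DNA repair or cell cycle control.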

[10] = NCI Yeast Anticancer Drug Screen. Data for the rad50 strain (AID 155);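 further: 0% = growth of vehicle-only cultures of the same strain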; conditions: S. cerevisiae rad50 strain growth inhibition, stronger effect = higher value
Summary of the method: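 Cells are treated with compound, grown, and their growth is then scored against vehicle-only cultures of the same repair-deficient yeast strain.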

[11] = NCI Yeast Anticancer Drug Screen. Data for the mec2-1 strain (AID 157); conditions: S. cerevisiae mec2-1 strain, stronger effect = higher value
Summary of the method: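 Mutant yeast (mec2-1) grown with compound; growth inhibition relative to vehicle control reported.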

[12] = NCI Yeast Anticancer Drug Screen. Data for the rad14 strain (AID 159);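 further: 0% = growth of vehicle-treated control cultures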; conditions: S. cerevisiae rad14 strain growth inhibition, stronger effect = higher value
Summary of the method: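 Readout: yeast growth inhibition, referenced to vehicle-only cultures. Strain bears a defined alteration in DNA damage repair.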

[13] = NCI Yeast Anticancer Drug Screen. Data for the sgs1 mgt1 strain (AID 161);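 further: 0% = growth of cultures given vehicle only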; conditions: S. cerevisiae sgs1 mgt1 strain, stronger effect = higher value
Summary of the method: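 Percent growth inhibition was derived by comparing compound-exposed mutant yeast with vehicle-exposed cultures. The strain carries alterations in DNA damage repair.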

[14] = NCI Yeast Anticancer Drug Screen. Data for the CLN2oe strain (AID 163);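 further: 0% = growth of vehicle-only control cultures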; conditions: S. cerevisiae CLN2oe strain, stronger effect = higher value
Summary of the method: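 Compounds are applied to yeast harbouring a defined cell-cycle control change; reduced growth compared with vehicle-treated controls gives the value.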

[15] = NCI Yeast Anticancer Drug Screen. Data for the bub3 strain (AID 167); conditions: S. cerevisiae bub3 mutant strain, stronger effect = higher value
Summary of the method: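 Part of a panel of yeast mutants defective in DNA damage repair or cell cycle regulation. Each strain is grown with compound, and inhibition is calculated relative to solvent-treated cultures.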

[16] = at 5.0 µM (retest, dose inferred, filed as 0.5)
[17] = at 50.0 µM (retest, dose inferred, filed as 5.0)

Measured: growth inhibition

COc1c(O)c(C=O)c(Br)c(C=O)c1O
inactive: [1]; at 33.0 µM 30% | [2]; at 1.2 µM 5% | [2]; at 3.7 µM 2% | [2]; at 11.0 µM 9% | [2]; at 33.0 µM 43% | [3]; at 1.2 µM -2% | [3]; at 3.7 µM 3% | [3]; at 11.0 µM 12% | [3]; at 33.0 µM 53% | [4]; [16] 7% | [5]; at 1.2 µM 0% | [5]; at 3.7 µM -1% | [5]; at 11.0 µM 5% | [5]; at 33.0 µM 24%
active: [1]; at 100.0 µM 89% | [2]; at 100.0 µM 95% | [3]; at 100.0 µM 94% | [4]; [17] 98% | [4]; at 50.0 µM 99% | [5]; at 100.0 µM 90%

Cc1nc2c(Br)cc(Br)cc2c(=O)n1-c1ccccc1NC1OCC(O)C(O)C1O (stereo not given)
75% (active) and 23% (inactive): [11]; [17]
88.5% (active) and 61.5% (inactive): [13]; at 50.0 µM
inactive: [6]; at 1.2 µM 1% | [6]; at 3.7 µM 4% | [6]; at 11.0 µM 25% | [6]; at 33.0 µM 44% | [7]; at 1.2 µM -50% | [7]; at 3.7 µM 3% | [7]; at 11.0 µM 9% | [7]; at 33.0 µM 28% | [8]; at 1.2 µM 37% | [8]; at 3.7 µM 36% | [8]; at 11.0 µM 17% | [8]; at 33.0 µM 20% | [8]; at 100.0 µM 8% | [9]; at 1.2 µM 25% | [9]; at 3.7 µM 21% | [9]; at 11.0 µM 20% | [9]; at 33.0 µM 39% | [10]; at 1.2 µM 0% | [10]; at 3.7 µM 6% | [10]; [16] 10% and 17% | [10]; at 11.0 µM 18% | [10]; at 33.0 µM 63% | [11]; at 1.2 µM 7% | [11]; at 3.7 µM 9% | [11]; [16] 10% and 22% | [11]; at 11.0 µM 14% | [11]; at 33.0 µM 38% | [12]; at 1.2 µM 2% | [12]; at 3.7 µM 4% | [12]; at 11.0 µM 16% | [12]; at 33.0 µM 39% | [13]; [16] 12% and 11% | [13]; [17] 13% and 24% | [14]; at 1.2 µM 40% | [14]; at 3.7 µM 35% | [14]; at 11.0 µM 44% | [15]; at 1.2 µM 11% | [15]; at 3.7 µM 5% | [15]; [16] 20% and 14% | [15]; at 11.0 µM 8% | [15]; at 33.0 µM 47% | [1]; at 1.2 µM 2% | [1]; at 3.7 µM 4% | [1]; at 11.0 µM 10% | [1]; at 33.0 µM 43% | [2]; at 1.2 µM 0% | [2]; at 3.7 µM 4% | [2]; at 11.0 µM 12% | [2]; at 33.0 µM 36% | [3]; at 1.2 µM 2% | [3]; at 3.7 µM 5% | [3]; at 11.0 µM 13% | [3]; at 33.0 µM 41% | [4]; [16] -23% and 18% | [5]; at 1.2 µM 42% | [5]; at 3.7 µM 41% | [5]; at 11.0 µM 41% | [5]; at 33.0 µM 62%
74% (active) and 68% (inactive): [10]; [17]
70.8% (active) and 22.4% (inactive): [11]; at 50.0 µM
active: [6]; at 100.0 µM 97% | [7]; at 100.0 µM 93% | [9]; at 100.0 µM 97% | [10]; at 50.0 µM 94.5% and 89.8% | [10]; at 100.0 µM 96% | [11]; at 100.0 µM 96% | [12]; at 100.0 µM 94% | [14]; at 33.0 µM 72% | [14]; at 100.0 µM 97% | [15]; at 50.0 µM 97.2% and 78.4% | [15]; at 100.0 µM 96% | [1]; at 100.0 µM 96% | [2]; at 100.0 µM 92% | [3]; at 100.0 µM 88% | [4]; [17] 93% and 74% | [4]; at 50.0 µM 95.2% and 82.2% | [5]; at 100.0 µM 97%
92% (active) and 51% (inactive): [15]; [17]

O=C(NCCCNCCN1C(=O)c2cccc3cc([N+](=O)[O-])cc(c23)C1=O)c1cc(-c2ccccc2)nc2ccccc12
active: [6]; at 100.0 µM 98% | [7]; at 100.0 µM 96% | [9]; at 100.0 µM 99% | [10]; [17] 98% | [10]; at 50.0 µM 94.3% | [10]; at 100.0 µM 99% | [11]; [17] 86% | [11]; at 50.0 µM 91% | [11]; at 100.0 µM 99% | [12]; at 100.0 µM 99% | [13]; [17] 96% | [13]; at 50.0 µM 93.5% | [14]; at 100.0 µM 98% | [15]; [17] 97% | [15]; at 50.0 µM 93.3% | [15]; at 100.0 µM 98% | [1]; at 100.0 µM 99% | [2]; at 100.0 µM 99% | [3]; at 100.0 µM 98% | [4]; [17] 97% | [4]; at 50.0 µM 97.6% | [5]; at 100.0 µM 99%
inactive: [6]; at 1.2 µM -2% | [6]; at 3.7 µM 2% | [6]; at 11.0 µM 6% | [6]; at 33.0 µM 38% | [7]; at 1.2 µM 0% | [7]; at 3.7 µM -1% | [7]; at 11.0 µM -2% | [7]; at 33.0 µM -6% | [8]; at 1.2 µM 0% | [8]; at 3.7 µM 2% | [8]; at 11.0 µM 8% | [8]; at 33.0 µM 19% | [8]; at 100.0 µM 57% | [9]; at 1.2 µM -1% | [9]; at 3.7 µM 0% | [9]; at 11.0 µM -1% | [9]; at 33.0 µM 8% | [10]; at 1.2 µM -2% | [10]; at 3.7 µM 2% | [10]; [16] -11% | [10]; at 11.0 µM 8% | [10]; at 33.0 µM 64% | [11]; at 1.2 µM 0% | [11]; at 3.7 µM -1% | [11]; [16] -1% | [11]; at 11.0 µM 0% | [11]; at 33.0 µM 5% | [12]; at 1.2 µM -1% | [12]; at 3.7 µM -1% | [12]; at 11.0 µM 4% | [12]; at 33.0 µM 21% | [13]; [16] -2% | [14]; at 1.2 µM 1% | [14]; at 3.7 µM 3% | [14]; at 11.0 µM -4% | [14]; at 33.0 µM 10% | [15]; at 1.2 µM -4% | [15]; at 3.7 µM 0% | [15]; [16] -9% | [15]; at 11.0 µM 2% | [15]; at 33.0 µM 9% | [1]; at 1.2 µM -1% | [1]; at 3.7 µM -1% | [1]; at 11.0 µM -2% | [1]; at 33.0 µM -2% | [2]; at 1.2 µM -3% | [2]; at 3.7 µM 1% | [2]; at 11.0 µM 1% | [2]; at 33.0 µM 9% | [3]; at 1.2 µM -1% | [3]; at 3.7 µM 1% | [3]; at 11.0 µM 2% | [3]; at 33.0 µM 17% | [4]; [16] -1% | [5]; at 1.2 µM -3% | [5]; at 3.7 µM -2% | [5]; at 11.0 µM -1% | [5]; at 33.0 µM 10%
